In the supplement of paper PMC7695840:
Where a name gives a salt, the structure may show the parent alone.

What follows are compounds tested on Staphylococcus aureus MW2 delta-mecA (mecA-) (assay: normalized GFP fluorescence (growth of mecA- strain) (fraction of control range); higher = more growth of mecA- strain). Conditions: compound concentration: 150 uM; cefoxitin: subinhibitory; fluorescent label: GFP.
Summary of the method: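 Two pre-induced S. aureus MW2 strains, one with the gene labeled by DsRed and one lacking it labeled by GFP, were mixed 1:1 in LB with a subinhibitory antibiotic dose set daily. The mix went at 5 µL/well onto 150 μM compound (1.5% DMSO) in 1536-well plates, single replicate, and grew unshaken 20 h at 37 °C, 90% humidity. DsRed (540/590) and GFP (485/520) values were scaled per plate between single-strain control medians, and plates with high untreated ratios or rows with DsRed/GFP >10 were left out.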
In the case of `COc1cc(Nc2ncc(F)c(Nc3ccc4c(n3)N(COP(=O)(O)O)C(=O)C(C)(C)O4)n2)cc(OC)c1OC` [R788 (Fostamatinib)], the “normalized GFP fluorescence” value is reported as 0.503.
In the case of `COc1ccc(-c2cc(=O)c3c(O)cc(O[C@@H]4O[C@H](CO[C@@H]5O[C@@H](C)[C@H](O)[C@@H](O)[C@H]5O)[C@@H](O)[C@H](O)[C@H]4O)cc3o2)cc1O` [Diosmin], the “normalized GFP fluorescence” value is reported as 0.55.
With `C[C@H](NCc1ccc(OCc2cccc(F)c2)cc1)C(N)=O` the “normalized GFP fluorescence” value was 0.957.
`CCCN(CCC)C(=O)C(CCC(=O)O)NC(=O)c1ccccc1` (stereo not given) was tested, and the “normalized GFP fluorescence” value was 0.792.
For `OCC(S)CS` (stereo not given), the “normalized GFP fluorescence” value was 0.185.
With `C[N+](C)(C)C[C@H](O)CC(=O)[O-]` [L-carnitine (Levocarnitine)] the “normalized GFP fluorescence” value was 0.171.
In the case of `NCCCC[C@H](N[C@@H](CCc1ccccc1)C(=O)O)C(=O)N1CCC[C@H]1C(=O)O`, the “normalized GFP fluorescence” value is reported as 0.972.
In the case of `CN1C(C(=O)Nc2ccccn2)=C(O)c2sccc2S1(=O)=O`, the “normalized GFP fluorescence” value is reported as 0.0134.
`CN1CCc2cccc3c2[C@H]1Cc1ccc(O)c(O)c1-3` was tested, and the “normalized GFP fluorescence” value was 0.463.
In the case of `CCCCCC(=O)O[C@]1(C(C)=O)CC[C@H]2[C@@H]3CCC4=CC(=O)CC[C@]4(C)[C@H]3CC[C@@]21C`, the “normalized GFP fluorescence” value is reported as 0.34.
`C[C@]12CC[C@@H]3c4ccc(O)cc4CC[C@H]3[C@@H]1C[C@@H](O)[C@@H]2O` was tested, and the “normalized GFP fluorescence” value was 0.63.
For `N#C[C@@H]1C[C@@H]2C[C@@H]2N1C(=O)[C@@H](N)C12CC3CC(CC(O)(C3)C1)C2`, the “normalized GFP fluorescence” value was 0.824.
In the case of `CCC[C@H](NC(=O)[C@@H]1[C@H]2CCC[C@H]2CN1C(=O)[C@@H](NC(=O)[C@@H](NC(=O)c1cnccn1)C1CCCCC1)C(C)(C)C)C(=O)C(=O)NC1CC1` [Telaprevir (VX-950)], the “normalized GFP fluorescence” value is reported as 0.0337.
In the case of `CNC(=C[N+](=O)[O-])NCCSCc1ccc(CN(C)C)o1`, the “normalized GFP fluorescence” value is reported as 0.32.
In the case of `COc1cc(OC)c(C(=O)CCCN2CCCC2)c(OC)c1` [Buflomedil HCl], the “normalized GFP fluorescence” value is reported as 0.4.
For `COC(=O)C1=C(C)NC(C)=C(C(=O)OC(C)C)C1c1cccc2nonc12` (stereo not given), the “normalized GFP fluorescence” value was 0.00618.
For `C=CC[N+]1([C@H]2C[C@H]3[C@@H]4CC[C@H]5C[C@H](O)[C@@H](N6CCOCC6)C[C@]5(C)[C@H]4CC[C@]3(C)[C@H]2OC(C)=O)CCCC1`, the “normalized GFP fluorescence” value was 0.279.
`COc1cc2/c(=N/c3ccc(Br)cc3F)nc[nH]c2cc1OCC1CCN(C)CC1` [Vandetanib (Zactima)] was tested, and the “normalized GFP fluorescence” value was 0.22.
For `NCC(=O)CCC(=O)O`, the “normalized GFP fluorescence” value was 0.315.
In the case of `CCCCOc1ccc(CC(=O)NO)cc1` [Bufexamac], the “normalized GFP fluorescence” value is reported as 0.312.
With `S=P(N1CC1)(N1CC1)N1CC1` the “normalized GFP fluorescence” value was 0.213.
In the case of `COc1cc2nccc(Oc3ccc(NC(=O)Nc4cc(C)on4)c(Cl)c3)c2cc1OC` [Tivozanib (AV-951)], the “normalized GFP fluorescence” value is reported as 0.445.
With `COC(=O)Nc1nc2cc(C(=O)c3ccccc3)ccc2[nH]1` the “normalized GFP fluorescence” value was 0.145.
With `CCN(CC)CC(=O)Nc1c(C)cccc1C` the “normalized GFP fluorescence” value was 0.574.
For `COCCCOc1cc(C[C@@H](C[C@H](N)[C@@H](O)C[C@H](C(=O)NCC(C)(C)C(N)=O)C(C)C)C(C)C)ccc1OC`, the “normalized GFP fluorescence” value was 0.131.
For `NC[C@@H]1O[C@H](O[C@H]2[C@@H](O)[C@H](O[C@@H]3[C@@H](O)[C@H](N)C[C@H](N)[C@H]3O[C@H]3O[C@H](CO)[C@@H](O)[C@H](O)[C@H]3N)O[C@@H]2CO)[C@H](N)[C@@H](O)[C@@H]1O`, the “normalized GFP fluorescence” value was 0.422.
For `C[C@@H]1O[C@@H](OC[C@H]2O[C@@H](Oc3c(-c4ccc(O)c(O)c4)oc4cc(O)cc(O)c4c3=O)[C@H](O)[C@@H](O)[C@@H]2O)[C@H](O)[C@H](O)[C@H]1O` [Rutin (Rutoside)], the “normalized GFP fluorescence” value was 0.394.
`Cc1ccc(Nc2c(F)cccc2Cl)c(CC(=O)O)c1` was tested, and the “normalized GFP fluorescence” value was 0.0553.
`CN1CCCN=C1/C=C/c1cccc(O)c1` was tested, and the “normalized GFP fluorescence” value was 0.279.
`CN(C)CCCOc1nn(Cc2ccccc2)c2ccccc12` was tested, and the “normalized GFP fluorescence” value was 0.19.
`CN[C@@H]1[C@H](O[C@H]2[C@H](O[C@H]3[C@H](O)[C@@H](O)[C@H](N=C(N)N)[C@@H](O)[C@@H]3N=C(N)N)O[C@@H](C)[C@]2(O)C=O)O[C@@H](CO)[C@H](O)[C@H]1O` was tested, and the “normalized GFP fluorescence” value was 0.752.
With `Oc1ccc(OCc2ccccc2)cc1` the “normalized GFP fluorescence” value was 0.0954.
`CN1C(=O)OC(C)(C)C1=O` was tested, and the “normalized GFP fluorescence” value was 0.0459.
`Oc1ccc(O)cc1` was tested, and the “normalized GFP fluorescence” value was 0.379.
With `O=C1c2ccccc2C(=O)C1c1ccccc1` [Phenindione (Rectadione)] the “normalized GFP fluorescence” value was 0.0982.
With `CC1(C)S[C@@H]2[C@H](NC(=O)COc3ccccc3)C(=O)N2[C@H]1C(=O)O` the “normalized GFP fluorescence” value was 0.0184.
`CCOC(=O)n1ccn(C)c1=S` [Carbimazole] was tested, and the “normalized GFP fluorescence” value was 0.708.
In the case of `OCCN1CCN(CCCN2c3ccccc3Sc3ccc(C(F)(F)F)cc32)CC1`, the “normalized GFP fluorescence” value is reported as 0.0603.
`C[C@@H]1[C@H](O)[C@@H](C)/C=C/C=C/C=C/C=C/C=C/C=C/C=C/[C@H](O[C@@H]2O[C@H](C)[C@@H](O)[C@H](N)[C@@H]2O)C[C@@H]2O[C@](O)(C[C@@H](O)C[C@@H](O)[C@H](O)CC[C@@H](O)C[C@@H](O)CC(=O)O[C@H]1C)C[C@H](O)[C@H]2C(=O)O` was tested, and the “normalized GFP fluorescence” value was 0.269.
`C=CC(N)CCC(=O)O` (stereo not given) was tested, and the “normalized GFP fluorescence” value was 0.441.
